High-throughput results (PubChem)
TDP43 rescue = rescues yeast growth from TDP-43 toxicity; TDP-43 expressing yeast growth rescue, BacTiter-Glo, 24 h; 1.8% of 410,000 active; AID 652104; Potency, µM (series often up to 46.1 µM), without a hit: at the highest dose growth rescue (activation), most hits filed as activators; note: % of control where 0% means no effect; nearly all actives have a fitted effect of over 50% in size
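Growth rescue of TDP-43-toxic yeast measured as ATP luminescence (BacTiter-Glo). Cells grown to mid-log in raffinose, induced in galactose at OD600=0.02, exposed to compound 24 hr at 30 deg C.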
FUS suppressor = rescues growth of FUS-expressing yeast; S. cerevisiae FUS-expressing, growth rescue, OD600, 24 h; AID 1347120; Potency, µM (doses to about 76.6 µM), actives largely listed as activators; 0.24% of 390,000 active;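 note: plate controls were DMSO vehicle for no effect and reference control for full effect; nearly all actives have a fitted effect of over 55% in size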
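Restored growth of FUS-toxic S. cerevisiae, read as 600 nm absorbance after 24 h at 30C in galactose medium (starting OD 0.005). Controls CP55940 and DMSO.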
Abeta yeast res = compounds reversing amyloid beta toxicity in yeast. 0.063% of 410,000 active. yeast expressing A-beta42, growth rescue, OD600, 48 h; response scale: 0% DMSO, 100% iron-clioquinol control. Potency, µM (top dose mostly 46.1 µM), most hits filed as activators; note: nearly all actives have a fitted effect of over 55% in size
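Yeast A-beta toxicity model in growth medium with pinned compounds, 48 h at 30 C; growth read as absorbance at 600 nm. Normalized to FeCl3/clioquinol equimolar mix (positive) and DMSO (negative).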
aSyn rescue = alpha-synuclein toxicity inhibition in yeast; Yeast expressing alpha-synuclein, growth rescue, BacTiter-Glo, 24 h; Potency, µM (highest dose often 46.1 µM), inactives show at the top dose growth rescue (activation), most hits filed as activators; 0.14% of 370,000 active; note: % of control where 0% means no effect; nearly all actives have a fitted effect of over 65% in size
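Screening used galactose-induced yeast with toxic alpha-synuclein levels, exposed to compound for 24 hr at 30 deg C. Cell growth, read with BacTiter-Glo luminescence, gave the measured signal.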
Active calls of the source: *; i = inactive; ? = inconclusive; nt = no result shown. This is a sample that favours compounds with a hit; in the whole collection about 2.1% have one here. Calls come from the whole dose curve; as a rule, active = well fitted curve in the direction sought with a large enough effect; inconclusive = small, poorly fitted or top-dose-only effect, or another doubt; inactive = no such curve, though single readings can be large; an effect the other way counts as inactive or inconclusive. Potency is the fitted concentration of half-maximal effect.

SMILES | TDP43 rescue | FUS suppressor | Abeta yeast res | aSyn rescue
CC(C)CNS(=O)(=O)CC1NCc2cc3c(cc21)OCO3 (configuration not stated) | nt | i | nt | nt
O=C1CCC[C@H]2Cc3nc4cccc(Cl)c4cc3C[C@]23CCCN13 | nt | i | nt | nt
O=S(=O)(c1cc2ccccc2s1)n1c(CN2CCOCC2)nc2ccccc21 | nt | i | nt | nt
Brc1ccc(C2C=Cc3ccccc32)cc1 (configuration not stated) | nt | nt | nt | -12%
Cc1ccc(C)c(CN2C(=O)c3ccccc3S(=O)(=O)c3ccc(C(=O)N4CCOCC4)cc32)c1 | 9% | 28µM* | i | nt
CN(c1ncnc(N)c1[N+](=O)[O-])C1CCS(=O)(=O)C1 (configuration not stated) | 2% | i | i | -4%
O=C(CSc1nnnn1-c1ccccc1)NC1CCCc2ccccc21 (configuration not stated) | 11µM* | i | ? | 6%
CC1CC1C(=O)Nc1nc(-c2ccccc2)cs1 (configuration not stated) | 18µM* | i | i | -6%
CCCCc1cc(=O)oc2c(C)c(OCC(=O)N3CCC(C(=O)O)(c4ccccc4)CC3)ccc12 | 12% | 28µM* | i | -10%
Cc1cc(N/N=C/c2ccc([N+](=O)[O-])o2)nc2ccccc12 | 13µM* | i | i | 0%
O=C(Nc1cccc(NC(=O)c2ccc3c(c2)OCO3)c1)c1ccccc1 | 19% | i | i | -3%
Clc1ccccc1N=C1NN=C(c2cccs2)CS1 | 11µM* | i | i | 8%
Cc1[nH]n(-c2ccccc2)c(=O)c1/C=N/O | 14% | i | i | 9%
COc1ccc2c(c1)OC[C@H]1[C@H]2N2C(=O)c3ccccc3NC(=O)[C@@]2(C)[C@H]1c1ccccc1 | 28µM* | i | i | 8%
CN(C)c1ccc(C2C=C(c3ccc(Cl)cc3OC(F)F)Nc3ncnn32)cc1 (configuration not stated) | -7% | ? | i | 15%
CCCN1C(=O)/C(=C/c2ccc(C)s2)NC1=S | 11µM* | i | i | -8%
CCOC(=O)c1cccc(NC(=O)CN(C)S(=O)(=O)c2cc(OC)ccc2OC)c1 | nt | i | nt | nt
O=C1C=C(c2ccccc2)C[C@@H](c2ccc(Cl)cc2)C1 | 20µM* | i | i | 8%
COc1cccc(-c2nn(-c3ccc(C)cc3)cc2C(=O)N(C)CC(=O)Nc2cccc(F)c2)c1 | 22µM* | nt | i | 1%
CC(C)c1ccccc1NC(=O)CSc1nnc(COc2ccccc2)o1 | ? | i | i | nt
Cc1cc(Nc2cccc(C(F)(F)F)c2)nc2ccc(NC(=O)c3cccnc3)cc12 | ? | ? | i | nt
NC(=O)c1sc2nc3c(c(-c4ccco4)c2c1N)CCC3 | 7% | i | i | 10µM*
Cc1ccc(/C(N)=N/OC(=O)c2ccc(C)cc2Cl)cc1 | 4µM* | nt | i | -37%
O=C(c1ccco1)N1CCN(c2nc3c(Cl)cccc3s2)CC1 | ? | i | i | nt
COc1cccc2cc(C(C)=O)oc12 | ? | i | i | 2%
SMILES | TDP43 rescue | FUS suppressor | Abeta yeast res | aSyn rescue
Cc1cccc(Nc2nc(Nc3cccc(C)c3)nc(N3CCOCC3)n2)c1 | 16µM* | i | i | nt
CS(=O)(=O)Nc1ccccc1C(=O)OCC(=O)N1CCC(c2ccccc2)=N1 | 25µM* | ? | i | -10%
CCCCOc1ccc(C(=O)NC2CCCCN(Cc3cccc(C(F)(F)F)c3)C2=O)cc1 (configuration not stated) | nt | i | nt | nt
COc1ccc(C=Nn2c(-c3n[nH]c4c3CCC4)n[nH]c2=S)cc1OCc1ccccc1 | nt | i | nt | nt
CCOc1cc(/C=C2/C(=O)ON=C2C)ccc1O | 18µM* | i | ? | 4%
C[C@H]1O[C@H](O[C@H]2[C@H](O[C@@H]3CC[C@@]4(C)C(CC[C@]5(C)C4CC=C4[C@@H]6CC(C)(C)CC[C@]6(C(=O)O[C@@H]6O[C@H](CO)[C@@H](O)[C@H](O)[C@H]6O)CC[C@]45C)C3(C)C)O[C@H](C(=O)O)[C@@H](O)[C@@H]2O)[C@@H](O)[C@@H](O)[C@@H]1O (some centres not stated) | 1% | ? | i | 2%
CCCC(=O)N1CCC[C@]2(CC[C@H](CCC#N)O2)C1 | nt | i | nt | nt
COc1ccc(C(=O)OCCN2CCN(C3CN(Cc4cn(Cc5cccc(C)c5)nn4)S(=O)(=O)C3)CC2)cc1OC (configuration not stated) | nt | i | nt | nt
CCN(C)c1nc(C)nc2c1nnn2Cc1ccccc1 | nt | i | nt | nt
O=C(NC(=S)Nc1ccc(N2CCOCC2)cc1)c1ccccc1 | -11% | i | i | -2%
COc1ccc(C=O)cc1C1=CC(=O)C[C@H](c2ccc(Cl)cc2)C1 | 20µM* | ? | i | 3%
c1ccc(-c2nnc(CSc3ccc4c(c3)OCCO4)o2)cc1 | 13µM* | i | i | 7%
Cc1ccc2nc(N(Cc3cccnc3)C(=O)C3CCCCC3)sc2c1 | 5.6µM* | i | i | nt
COC(=O)C1(C)CCCC2(C)c3cc(OC)ccc3C(=O)C(Br)C12 (configuration not stated) | 25µM* | ? | i | -4%
O=C(COc1ccc(Br)cc1)NCC1COc2ccccc2O1 (configuration not stated) | 25µM* | i | i | ?
Cc1cc(NC(=O)c2cc(-c3ccccc3C)nc3ccccc23)no1 | 0% | nt | i | 1%
COc1ccccc1-c1cc(C(=O)N2CCCc3ccccc32)no1 | ? | i | i | 17%
O=[N+]([O-])c1nn(-c2ccc3c(c2)OCCO3)n(O)c1=NC1CCCC1 | 5µM* | i | i | 0%
COc1ccc(-c2onc(C)c2C)cc1S(=O)(=O)Nc1cc(Cl)ccc1C | 16% | i | i | nt
COc1ccc(Cl)cc1NC(=S)NCCc1ccc(F)cc1 | 32µM* | i | ? | -13%
Cc1ccc(CN2CCCCC(NC(=O)c3ccccc3C)C2=O)cc1 (configuration not stated) | nt | i | nt | nt
COC(=O)[C@]12C[C@H](CC(=O)N3CCN(C(=O)C4CC4)CC3)C(=O)N(Cc3ccc(Cl)cc3Cl)C1=C[C@H](C1CCCC1)O[C@@H]2C | nt | 32µM* | nt | nt
CC(C)CN1C(=O)C[C@@]2(C(=O)N(C)c3ccc(NC(=O)C(F)(F)F)cc32)C1c1ccccc1 (some centres not stated) | nt | i | nt | nt
COc1ccc(-n2cnnc2SCc2cnc(-c3ccccc3)s2)cc1 | 20µM* | i | i | 0%
O=C1CSc2ccc(C(=O)N3CCCC(C(=O)N4CCCN(Cc5ccccc5)CC4)C3)cc2N1 (configuration not stated) | nt | i | nt | nt
COC(=O)c1c(-c2ccccc2)[nH]c(-c2nccc3ccccc23)c1C(=O)OC | 13% | i | i | 11%
Cc1ccc(-c2nc(C3CCCN(S(=O)(=O)c4ccccc4)C3)no2)cc1 (configuration not stated) | nt | i | nt | nt
COc1ccccc1C(=O)Oc1c(Sc2ccccc2)c(C)nn1-c1ccccc1 | 21% | i | i | nt
CCOc1cc(S(=O)(=O)NCc2ccc3c(c2)OCO3)c(C)cc1C | 19% | i | i | 7%
